Among the data in PubChem BioAssay AID624255 (Broad Institute, 2012) are inhibition values, retold here.

Each structure is given as a SMILES string. Several values for one entry are separate records, joined by “and”; a condition that tells them apart may be missing. Equal values may be shown once. About 4,600 (6%) of roughly 77,000 compounds were called active. Roughly 1% stayed inconclusive and do not appear here. The sample holds actives, similar compounds and a random draw of the others, so the mix is not that of the screen.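 Rule for the calls: active = mean inhibition above about 93%, with at least 55% of replicates each passing it (limit read from the data, passing the limit was not always enough); inconclusive = only one of those two conditions holds; inactive = neither condition holds.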

The assay in a line: growth inhibition of T. cruzi in host fibroblasts – cell-based, beta-gal Tulahuen parasites, NIH3T3 host, luminescence, primary screen (AID 624255). The note with it: T. cruzi beta-gal in NIH3T3, GalScreen luminescence, 90 h; at 8.34 µM; active compounds read high.
A word on the inhibition: it is the drop in the measured response relative to a control, in per cent. Regarding `CO[C@@H]1CN(C)C(=O)c2ccc(NS(=O)(=O)c3cn(C)cn3)cc2OC[C@H](C)N(CCC(F)(F)F)C[C@@H]1C`, the inhibition was 40.1% (inactive). The result for `OC[C@@H]1[C@H](c2ccc(C#CC3CC3)cc2)[C@@H]2CN(CCC(F)(F)F)CCCCN12` reads 99.5% (active). The result for `Cn1cnc(S(=O)(=O)N2CC[C@@H]3[C@H]2c2cc(C#Cc4cccc(F)c4)ccc2N[C@@H]3CO)c1` reads -22.2% (inactive); that for `COc1ccc(S(=O)(=O)N(C)C[C@H]2OCCCC[C@H](C)Oc3ccc(NS(=O)(=O)c4ccc(F)cc4)cc3C(=O)N([C@@H](C)CO)C[C@@H]2C)cc1`, 108% (active); that for `CNC(=O)C[C@@H]1CC[C@H]2[C@@H](COc3ccc(NC(=O)NCc4ccccc4)cc3C(=O)N2C)O1`, -25% (inactive). The result for `CN1c2ccc(-c3cccc(C#N)c3)cc2[C@H]2[C@H](CCN2S(=O)(=O)c2cccc(F)c2)[C@@H]1CO` reads 41.7% (inactive). With `CN1CCN(C(=O)C[C@@H]2C=C[C@@H](NS(=O)(=O)c3cccc(F)c3)[C@@H](CO)O2)CC1`, the inhibition was -46.4% (inactive). On to `CCCC#Cc1ccc([C@H]2[C@@H](CO)N3CCCCN(S(=O)(=O)Cc4ccccc4)C[C@H]23)cc1`, for which the inhibition is 54.7% (inactive). Take `C[C@H]1CCCCO[C@H](CN(C)CC2CC2)[C@@H](C)CN([C@@H](C)CO)C(=O)c2cc(NS(C)(=O)=O)ccc2O1`: the inhibition was 4.98% (inactive).

For `CCCN1[C@H](C(=O)NCC)[C@@H](CO)[C@@H]2Cn3c(ccc(C4=CCCC4)c3=O)[C@@H]21`, the inhibition was 32% (inactive). The result for `C[C@@H]1CN([C@@H](C)CO)S(=O)(=O)c2ccc(-c3cccc(F)c3)cc2O[C@@H]1CN(C)S(=O)(=O)c1ccccc1` reads 117% (active); that for `O=C(Nc1ccc(F)cc1)N1CCCCN2[C@H](CO)[C@H](c3ccc(-c4ccncc4)cc3)[C@@H]2C1`, 67.2% (inactive); that for `OC[C@H]1[C@H](c2ccc(-c3cccc(F)c3)cc2)[C@@H]2CN(Cc3cncnc3)CCCCN12`, 107% (active). The result for `C/C=C/c1cnc2c(c1)C(=O)N([C@@H](C)CO)C[C@@H](C)[C@H](CN(C)Cc1ccccc1)O2` reads -55.6% (inactive). `C[C@@H]1CCCCO[C@@H](CN(C)CC2CCCCC2)[C@H](C)CN([C@H](C)CO)C(=O)c2cc(NC(=O)C3CCCCC3)ccc2O1`: the inhibition was 51.3% (inactive). Regarding `C/C=C/c1cnc2c(c1)C(=O)N([C@@H](C)CO)C[C@@H](C)[C@@H](CN(C)C(=O)C1CCOCC1)O2`, the inhibition was -31.5% (inactive).

Turning to `COCC#Cc1ccc([C@H]2[C@H](CO)N3CCCCN(Cc4ccncc4)C[C@@H]23)cc1`, the inhibition was 37.4% (inactive). The result for `CNC[C@@H]1Oc2cc(C#CC3CCCC3)ccc2S(=O)(=O)N([C@@H](C)CO)C[C@@H]1C` reads 61% (inactive); that for `O=C(Nc1cccc(Cl)c1)N1C[C@@H]2[C@H](c3ccccc31)[C@H](CO)N2C(=O)C1CC1`, 45% (inactive); that for `O=C(NC[C@@H]1[C@@H](c2ccccc2)[C@@H](CO)N1Cc1ccccn1)C1CCC1`, 31.9% (inactive). Next, `CCCC(=O)Nc1ccc2c(c1)C(=O)N(C)C[C@@H](OC)[C@H](C)CN(C(C)=O)[C@H](C)CO2`: -1.03% (inactive); `CC(=O)N(C)C[C@H]1Oc2ncc(C#Cc3ccccn3)cc2C(=O)N([C@H](C)CO)C[C@@H]1C`: 57.3% (inactive).

With `O=C(Cc1ccccn1)N[C@H]1CC[C@@H](CC(=O)N2CCCCC2)O[C@@H]1CO`, the inhibition is -26% (inactive).

On to `C[C@@H]1CN([C@@H](C)CO)S(=O)(=O)c2ccc(C#CCN(C)C)cc2O[C@H]1CN(C)C(=O)C1CC1`, for which the inhibition was 94.7% (active). As for `C[C@H](O)C#Cc1ccc2c(c1)O[C@H](CN(C)C(=O)C1CCCCC1)[C@@H](C)CN([C@H](C)CO)S2(=O)=O`, the inhibition is 60.6% (inactive).

For the molecule `CNC(=O)C[C@@H]1CC[C@@H]2[C@H](COc3ccc(NC(=O)Nc4ccccc4)cc3C(=O)N2C)O1`, the inhibition is 7.48% (inactive). The result for `COc1ccccc1C#Cc1cnc2c(c1)C(=O)N([C@@H](C)CO)C[C@H](C)[C@@H](CN(C)C(=O)CC1CC1)O2` reads 92.8% (inactive); that for `C[C@@H]1CN([C@H](C)CO)S(=O)(=O)c2ccc(C#CC3CCCC3)cc2O[C@@H]1CN(C)Cc1cccnc1`, 118% (active).

For `C[C@H]1CN([C@@H](C)CO)C(=O)c2cc(C3=CCCC3)cnc2O[C@@H]1CN(C)C(=O)c1ccccc1`, the inhibition is -4.66% (inactive). For the molecule `O=C(c1ccccc1F)N1C[C@H]2[C@@H](c3ccccc31)[C@@H](CO)N2C(=O)c1ccc(F)cc1`, the inhibition was 103% (active). With `C[C@@H]1CN([C@H](C)CO)C(=O)c2cc(NC(=O)Nc3ccc(F)cc3)ccc2O[C@@H](C)CCCCO[C@@H]1CN(C)CC1CCCCC1`, the inhibition is 115% (active). Next, `CCC(=O)Nc1ccc2c(c1)C(=O)N(C)[C@@H]1CC[C@@H](CC(=O)Nc3cccc(OC)c3)O[C@@H]1CO2`: -12.2% (inactive); `Cc1cccc(-c2ccc([C@@H]3[C@H](CO)N4CCCCN(C(=O)c5ccc6c(c5)OCO6)C[C@@H]34)cc2)c1`: 98.3% (active); `C[C@H]1CN([C@@H](C)CO)C(=O)CCCn2cc(nn2)CO[C@@H]1CN(C)S(=O)(=O)c1ccc(-c2ccccc2)cc1`: 3.26% (inactive) and 11.9% (inactive). The result for `CCCNC(=O)C[C@@H]1CC[C@@H]2[C@H](COC[C@H](O)CN2C(=O)c2cc(Cl)cc(Cl)c2)O1` reads 3.7% (inactive); that for `COc1cccc(NC(=O)N[C@@H]2CC[C@H](CC(=O)NCc3ccccn3)O[C@H]2CO)c1`, -39.2% (inactive); that for `COc1ccc(-c2cnc3c(c2)C(=O)N([C@H](C)CO)C[C@H](C)[C@H](CN(C)S(=O)(=O)c2ccccc2)O3)cc1`, 37.7% (inactive). `COc1ccc(S(=O)(=O)Nc2ccc3c(c2)CC(=O)N([C@H](C)CO)C[C@@H](C)[C@H](CN(C)S(=O)(=O)c2c(C)noc2C)O3)cc1`: the inhibition was -5.62% (inactive).

Turning to `O=C(NC1CCC1)[C@H]1[C@H](CO)[C@H]2Cn3c(ccc(C4=CCCCC4)c3=O)[C@@H]1N2CC1CC1`, the inhibition was -4.56% (inactive). For the molecule `CC(=O)N(C)C[C@H]1Oc2cc(C#CCN(C)C)ccc2S(=O)(=O)N([C@@H](C)CO)C[C@@H]1C`, the inhibition is 106% (active). As for `COc1cccc(C(=O)Nc2ccc3c(c2)C(=O)N(C)[C@@H]2CC[C@H](CC(=O)NCC4CC4)O[C@@H]2CO3)c1`, the inhibition is 22.9% (inactive).
